Laboratory results from the supplement of paper PMC11001985.
A number with no mark means an inactive call.

Compound: C#CCNC(=O)CCSSCCC(=O)NCCc1ccc(C=O)c(C=O)c1
Assay: lysine labeling ratio R10:1 (500 µM / 50 µM probe), SILAC-ABPP in living cells; higher = lower intrinsic lysine reactivity toward the probe, active = 2 or less
Settings: HeLa; probe concentrations 500 vs 50 µM
How it was run: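 SILAC light and heavy living HeLa cells in PBS at room temperature were labelled with 50 µM or 500 µM of an alkyne-tagged, disulfide-linked lysine probe, with forward and reverse label swaps. Mixed lysates were clicked to biotin-azide, trypsin-digested, captured on neutravidin, DTT-released, alkylated and analysed by LC-MS/MS on a TIMS-TOF Pro. R is the filtered median high-probe/low-probe MS1 peptide ratio per lysine, then the median across forward and reverse replicates. Ratios are capped at 20.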

UniProt Q15149, sequence (Q15149 whole entry): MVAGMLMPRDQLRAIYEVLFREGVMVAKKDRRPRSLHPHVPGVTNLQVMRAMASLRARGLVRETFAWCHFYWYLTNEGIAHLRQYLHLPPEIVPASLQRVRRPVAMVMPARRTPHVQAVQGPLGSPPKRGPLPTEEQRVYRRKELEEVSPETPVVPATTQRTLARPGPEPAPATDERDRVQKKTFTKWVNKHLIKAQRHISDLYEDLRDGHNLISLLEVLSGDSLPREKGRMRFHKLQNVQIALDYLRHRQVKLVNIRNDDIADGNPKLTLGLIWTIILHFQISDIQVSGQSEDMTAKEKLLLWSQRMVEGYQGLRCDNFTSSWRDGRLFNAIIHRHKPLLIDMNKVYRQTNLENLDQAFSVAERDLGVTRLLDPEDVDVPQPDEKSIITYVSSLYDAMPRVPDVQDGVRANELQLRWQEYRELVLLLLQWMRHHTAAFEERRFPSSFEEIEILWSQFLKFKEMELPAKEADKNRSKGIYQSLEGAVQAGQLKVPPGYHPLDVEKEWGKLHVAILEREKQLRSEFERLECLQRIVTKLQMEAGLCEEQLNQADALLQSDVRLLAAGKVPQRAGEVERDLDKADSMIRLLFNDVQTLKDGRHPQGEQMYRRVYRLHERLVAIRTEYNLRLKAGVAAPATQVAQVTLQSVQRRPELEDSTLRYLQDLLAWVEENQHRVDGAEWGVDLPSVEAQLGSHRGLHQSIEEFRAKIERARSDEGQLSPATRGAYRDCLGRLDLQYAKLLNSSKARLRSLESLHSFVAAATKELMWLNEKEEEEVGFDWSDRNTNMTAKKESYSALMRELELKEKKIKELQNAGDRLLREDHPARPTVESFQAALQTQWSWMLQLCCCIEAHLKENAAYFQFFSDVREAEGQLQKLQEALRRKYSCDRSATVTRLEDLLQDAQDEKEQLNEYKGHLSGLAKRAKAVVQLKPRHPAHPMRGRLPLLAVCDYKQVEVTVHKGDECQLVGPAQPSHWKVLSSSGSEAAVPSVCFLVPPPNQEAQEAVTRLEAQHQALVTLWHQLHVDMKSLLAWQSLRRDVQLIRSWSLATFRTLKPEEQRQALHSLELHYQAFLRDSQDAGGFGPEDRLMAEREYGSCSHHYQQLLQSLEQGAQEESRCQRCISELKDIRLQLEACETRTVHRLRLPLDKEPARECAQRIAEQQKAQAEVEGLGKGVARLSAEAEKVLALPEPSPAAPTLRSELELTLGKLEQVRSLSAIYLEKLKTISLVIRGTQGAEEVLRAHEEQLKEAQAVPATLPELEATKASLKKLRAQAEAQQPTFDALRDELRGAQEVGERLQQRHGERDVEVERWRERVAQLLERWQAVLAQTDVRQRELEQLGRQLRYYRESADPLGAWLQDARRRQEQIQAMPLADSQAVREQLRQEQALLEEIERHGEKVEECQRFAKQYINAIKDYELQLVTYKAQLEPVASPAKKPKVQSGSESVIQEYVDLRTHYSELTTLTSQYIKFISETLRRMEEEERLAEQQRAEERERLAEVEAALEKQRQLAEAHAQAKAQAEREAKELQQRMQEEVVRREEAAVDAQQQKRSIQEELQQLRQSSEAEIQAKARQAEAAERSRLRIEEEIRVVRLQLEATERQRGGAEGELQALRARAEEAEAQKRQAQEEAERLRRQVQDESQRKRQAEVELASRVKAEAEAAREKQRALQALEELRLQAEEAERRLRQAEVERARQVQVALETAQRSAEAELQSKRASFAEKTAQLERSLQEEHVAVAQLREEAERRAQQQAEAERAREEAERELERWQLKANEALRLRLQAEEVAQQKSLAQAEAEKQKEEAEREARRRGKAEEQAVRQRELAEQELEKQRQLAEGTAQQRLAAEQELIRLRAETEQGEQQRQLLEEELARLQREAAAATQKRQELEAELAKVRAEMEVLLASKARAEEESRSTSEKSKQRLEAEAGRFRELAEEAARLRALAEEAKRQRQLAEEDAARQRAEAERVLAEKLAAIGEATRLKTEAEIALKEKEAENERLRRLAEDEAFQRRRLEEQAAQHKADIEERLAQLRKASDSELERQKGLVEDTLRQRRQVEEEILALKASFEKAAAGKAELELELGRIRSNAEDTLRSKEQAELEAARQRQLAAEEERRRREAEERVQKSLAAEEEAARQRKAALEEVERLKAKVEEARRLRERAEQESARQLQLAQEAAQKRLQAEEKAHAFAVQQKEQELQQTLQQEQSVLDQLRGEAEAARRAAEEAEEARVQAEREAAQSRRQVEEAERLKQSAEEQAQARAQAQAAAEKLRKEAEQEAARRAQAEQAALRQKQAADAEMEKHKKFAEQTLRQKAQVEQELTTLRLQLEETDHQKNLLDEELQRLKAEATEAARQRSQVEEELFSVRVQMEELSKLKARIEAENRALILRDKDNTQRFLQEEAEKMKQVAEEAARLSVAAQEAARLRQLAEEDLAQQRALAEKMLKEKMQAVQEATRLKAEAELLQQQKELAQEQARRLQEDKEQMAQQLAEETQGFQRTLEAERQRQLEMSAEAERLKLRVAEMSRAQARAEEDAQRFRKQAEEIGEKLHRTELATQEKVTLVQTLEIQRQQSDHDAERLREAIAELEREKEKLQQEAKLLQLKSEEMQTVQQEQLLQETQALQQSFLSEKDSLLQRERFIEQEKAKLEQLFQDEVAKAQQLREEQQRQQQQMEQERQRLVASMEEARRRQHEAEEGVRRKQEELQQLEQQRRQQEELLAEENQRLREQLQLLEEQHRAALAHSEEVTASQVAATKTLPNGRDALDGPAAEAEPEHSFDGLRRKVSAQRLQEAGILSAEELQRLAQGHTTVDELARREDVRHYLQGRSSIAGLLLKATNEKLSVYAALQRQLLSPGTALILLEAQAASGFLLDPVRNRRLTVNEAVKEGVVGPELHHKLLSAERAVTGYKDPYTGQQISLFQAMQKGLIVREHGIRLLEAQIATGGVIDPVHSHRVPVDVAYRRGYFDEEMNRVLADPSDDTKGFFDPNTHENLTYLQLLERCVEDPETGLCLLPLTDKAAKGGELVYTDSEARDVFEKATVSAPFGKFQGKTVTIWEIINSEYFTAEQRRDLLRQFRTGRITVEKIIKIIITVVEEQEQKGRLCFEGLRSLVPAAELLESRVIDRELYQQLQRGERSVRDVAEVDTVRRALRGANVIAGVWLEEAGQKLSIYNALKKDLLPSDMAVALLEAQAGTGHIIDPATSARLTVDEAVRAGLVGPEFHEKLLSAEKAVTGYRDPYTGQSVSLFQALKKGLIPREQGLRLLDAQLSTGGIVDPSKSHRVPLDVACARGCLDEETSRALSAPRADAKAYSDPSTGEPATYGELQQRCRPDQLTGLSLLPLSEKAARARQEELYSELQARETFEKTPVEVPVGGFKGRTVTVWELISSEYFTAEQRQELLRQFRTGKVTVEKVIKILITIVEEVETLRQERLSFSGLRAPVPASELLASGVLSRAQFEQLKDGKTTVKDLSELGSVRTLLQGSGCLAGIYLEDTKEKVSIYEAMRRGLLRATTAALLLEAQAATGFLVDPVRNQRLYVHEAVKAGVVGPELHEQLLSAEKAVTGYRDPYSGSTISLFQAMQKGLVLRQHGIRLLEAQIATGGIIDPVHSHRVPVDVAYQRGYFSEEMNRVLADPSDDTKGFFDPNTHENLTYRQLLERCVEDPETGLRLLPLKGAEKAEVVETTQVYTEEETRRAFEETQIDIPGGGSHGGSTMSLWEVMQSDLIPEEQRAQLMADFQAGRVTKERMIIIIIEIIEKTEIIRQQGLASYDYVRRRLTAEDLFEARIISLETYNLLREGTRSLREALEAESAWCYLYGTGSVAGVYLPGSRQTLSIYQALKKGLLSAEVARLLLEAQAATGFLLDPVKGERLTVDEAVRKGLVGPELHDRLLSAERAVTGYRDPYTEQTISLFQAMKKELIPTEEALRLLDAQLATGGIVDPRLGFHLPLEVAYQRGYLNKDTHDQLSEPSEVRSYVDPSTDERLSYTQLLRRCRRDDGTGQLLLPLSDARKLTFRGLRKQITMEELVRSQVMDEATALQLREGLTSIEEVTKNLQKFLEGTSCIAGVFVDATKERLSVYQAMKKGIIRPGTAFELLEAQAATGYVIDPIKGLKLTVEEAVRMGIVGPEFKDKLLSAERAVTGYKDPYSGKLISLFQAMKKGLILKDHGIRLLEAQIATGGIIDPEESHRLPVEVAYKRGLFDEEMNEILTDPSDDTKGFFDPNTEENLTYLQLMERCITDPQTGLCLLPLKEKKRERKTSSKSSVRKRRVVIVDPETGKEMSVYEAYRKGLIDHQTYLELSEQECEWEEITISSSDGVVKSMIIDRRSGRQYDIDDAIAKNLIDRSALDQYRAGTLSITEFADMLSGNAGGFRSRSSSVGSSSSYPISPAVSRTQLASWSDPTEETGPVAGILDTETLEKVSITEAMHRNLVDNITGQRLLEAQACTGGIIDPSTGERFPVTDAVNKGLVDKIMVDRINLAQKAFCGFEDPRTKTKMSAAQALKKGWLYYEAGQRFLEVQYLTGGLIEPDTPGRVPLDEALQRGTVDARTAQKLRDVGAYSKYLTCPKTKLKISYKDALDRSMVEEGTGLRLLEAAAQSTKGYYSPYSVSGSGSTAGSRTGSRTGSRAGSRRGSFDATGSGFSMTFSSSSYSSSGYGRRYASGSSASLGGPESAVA
UniProt P09651, sequence (P09651 whole entry): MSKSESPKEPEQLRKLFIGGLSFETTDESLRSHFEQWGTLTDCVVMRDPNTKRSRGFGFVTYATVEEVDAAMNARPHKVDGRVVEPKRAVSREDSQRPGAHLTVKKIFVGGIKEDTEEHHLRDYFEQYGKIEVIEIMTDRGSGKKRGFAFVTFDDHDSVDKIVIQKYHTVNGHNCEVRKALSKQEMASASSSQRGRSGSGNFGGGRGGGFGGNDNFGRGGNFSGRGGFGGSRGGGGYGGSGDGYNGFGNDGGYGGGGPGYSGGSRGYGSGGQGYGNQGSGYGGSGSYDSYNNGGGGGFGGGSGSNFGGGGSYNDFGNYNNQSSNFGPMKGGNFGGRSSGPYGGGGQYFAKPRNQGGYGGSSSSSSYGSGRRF

Target	lysine labeling ratio R10:1
LAMC1 (lysine site: K1093) (UniProt P11047)	2.13
SPTBN1 (lysine site: K714) (UniProt Q01082)	2.12
FASN (lysine site: K41) (UniProt P49327)	0.712 (active)
CD109 (lysine site: K127) (UniProt Q6YHK3)	12
GOT2 (lysine site: K73) (UniProt P00505)	3.72
EDIL3 (lysine site: K431) (UniProt O43854)	1.29 (active)
CKAP4 (lysine site: K223) (UniProt Q07065)	2.5
PLPP3 (lysine site: K187) (UniProt O14495)	2.06
FAT4 (lysine site: K4224) (UniProt Q6V0I7)	5.49
STOM (lysine site: K198) (UniProt P27105)	5.83
TMEM97 (lysine site: K130) (UniProt Q5BJF2)	3.33
UniProt P14618 (lysine site: K498)	1.49 (active)
TLN1 (lysine site: K357) (UniProt Q9Y490)	1.16 (active)
UniProt P62899 (lysine site: K31)	1.97 (active)
NPR3 (lysine site: K456) (UniProt P17342)	0.78 (active)
C1QBP (lysine site: K91) (UniProt Q07021)	0.97 (active)
SPTBN1 (lysine site: K2177) (UniProt Q01082)	14.1
TFRC (lysine site: K439) (UniProt P02786)	2.93
HNRNPA1 (lysine site: K8) (UniProt P09651)	4.27
SHMT2 (lysine site: K409) (UniProt P34897)	2.98

Target	lysine labeling ratio R10:1
FAT1 (lysine site: K894) (UniProt Q14517)	2.53
UniProt Q8WXI7 (lysine site: K12467)	5.1
LAMC1 (lysine site: K1191) (UniProt P11047)	2.51
UniProt Q15223 (lysine site: K190)	1.25 (active)
EEF1G (lysine site: K434) (UniProt P26641)	3.73
CSRP1 (lysine site: K178) (UniProt P21291)	0.76 (active)
UniProt Q99653 (lysine site: K188)	1.18 (active)
RPL28 (lysine site: K135) (UniProt P46779)	3.84
XRCC5 (lysine site: K648) (UniProt P13010)	1.9 (active)
UniProt Q15149 (lysine site: K1996)	3.69
VPS35 (lysine site: K515) (UniProt Q96QK1)	1.25 (active)
ROBO1 (lysine site: K490) (UniProt Q9Y6N7)	2.81
RPL14 (lysine site: K85) (UniProt P50914)	1.23 (active)
FAT4 (lysine site: K2004) (UniProt Q6V0I7)	1.27 (active)
BTN2A1 (lysine site: K101) (UniProt Q7KYR7)	2.46
SLC9A3R1 (lysine site: K227) (UniProt O14745)	3.96
UniProt Q15149 (lysine site: K2255)	4.45
UniProt O60245 (lysine site: K875)	1.6 (active)
MSN (lysine site: K165) (UniProt P26038)	3.56
SUB1 (lysine site: K68) (UniProt P53999)	8.07

Target	lysine labeling ratio R10:1
SPTAN1 (lysine site: K274) (UniProt Q13813)	2.28
ATP6V0A1 (lysine site: K70) (UniProt Q93050)	0.55 (active)
UniProt P62826 (lysine site: K71)	2.74
PAICS (lysine site: K247) (UniProt P22234)	1.41 (active)
TLN1 (lysine site: K138) (UniProt Q9Y490)	1.21 (active)
B4GAT1 (lysine site: K60) (UniProt O43505)	7.79
PLAUR (lysine site: K29) (UniProt Q03405)	3.61
HNRNPU (lysine site: K697) (UniProt Q00839)	0.915 (active)
RPS27A (lysine site: K113) (UniProt P62979)	1.38 (active)
UniProt Q15149 (lysine site: K1175)	1.67 (active)
HNRNPL (lysine site: K493) (UniProt P14866)	1.94 (active)
SMC2 (lysine site: K222) (UniProt O95347)	1.74 (active)
PDIA4 (lysine site: K582) (UniProt P13667)	2.17
UniProt Q5XKE5 (lysine site: K253)	2.87
PDAP1 (lysine site: K181) (UniProt Q13442)	1.83 (active)
CKAP4 (lysine site: K191) (UniProt Q07065)	2.86
ARHGDIA (lysine site: K52) (UniProt P52565)	1.66 (active)
FOLR1 (lysine site: K76) (UniProt P15328)	3.42
